Reference: PubChem BioAssay (EPA / NIEHS)
“And” between values parts separate entries of the source, which are not always exact repeats. Equal values may be shown once. Where a structure was tested more than once in an assay, its records may differ in their call. The source made the active and inactive calls. How the source made its calls: active means hit-call score of the fitted dose curve at least 0.9, where 1 is the maximum; inactive means score below 0.9.

What follows are molecules tested on Interferon-inducible T-cell alpha chemoattractant (ITAC), CXCL11 (gene 6373) (assay: BSK_hDFCGF_ITAC: BioMAP Diversity Plus: hDFCGF Assay for Interferon-inducible T-cell alpha chemoattractant (ITAC) Biomarker Activity (AID 2284251)). Details: primary human foreskin fibroblasts.
In short: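 Chemical dosing of primary human foreskin fibroblast cultures preceded ELISA measurement of I-TAC at 24 h. Response was analysed in the positive direction using DMSO as baseline, while parallel SRB staining measured cytotoxicity.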
O=C(O)C(F)(F)C(F)(F)OC(F)(F)F was tested, and the outcome was “inactive”. With C=C(C)C(=O)OCC(F)(F)C(F)(F)C(F)(F)F the outcome was “inactive”. OCC(F)(F)C(F)(F)C(F)(F)C(F)(F)C(F)(F)C(F)F was tested, and the outcome was “inactive”. For Cc1ccc(S(=O)(=O)OCC(F)(F)C(F)(F)C(F)(F)C(F)(F)C(F)(F)C(F)F)cc1, the outcome was “inactive”. With N=C(N)C(F)(F)C(F)(F)C(F)(F)C(F)(F)C(F)(F)C(F)(F)C(F)(F)F the AC50 was 57.6 µM (active) and 52.7 µM (active). For CCO[Si](CCC(F)(F)C(F)(F)C(F)(F)C(F)(F)C(F)(F)C(F)(F)F)(OCC)OCC, the outcome was “inactive”. FC(F)(F)C(F)(F)CNCC(F)(F)C(F)(F)F was tested, and the outcome was “inactive”. For OCCCC(F)(F)C(F)(F)C(F)(F)F, the outcome was “inactive”. O=C(O)C(F)(F)C(F)(F)C(F)(F)C(F)(F)C(F)(F)C(F)(F)C(F)(F)C(F)(F)Cl was tested, and the AC50 was 29 µM (active) and 36.7 µM (active). For FC(F)(F)C(F)(F)C(F)(F)C(F)(F)C(F)(F)CCI, the AC50 was 30 µM (active) and 40.9 µM (active). With O=C(O)C(F)(F)C(F)(F)C(F)(F)C(F)(F)C(F)(F)C(F)(F)C(F)(F)C(F)(F)C(F)(F)C(F)F the AC50 was 12.8 µM (active) and 5.95 µM (active). With O=P(O)(O)OCCC(F)(F)C(F)(F)C(F)(F)C(F)(F)C(F)(F)C(F)(F)F the AC50 was 5.83 µM (active) and the outcome was “inactive”. In the case of OCC(F)(F)C(F)(F)C(F)(F)F, the outcome is reported as “inactive”. For CCCCCCOC(=O)c1ccccc1O, the AC50 was 40.7 µM (active) and 45.2 µM (active). FC(F)(F)C(F)(F)C(F)(F)C(F)(F)C(F)(F)C(F)(F)C(F)(F)I was tested, and the outcome was “inactive”. For FC1CC(F)(F)C(F)(F)C1(F)F (stereo unspecified), the outcome was “inactive”. With O=S(=O)(O)C(F)(F)C(F)(F)C(F)(F)C(F)(F)C(F)(F)C(F)(F)C(F)(F)F the outcome was “inactive”. With O=C(CC(=O)C(F)(F)C(F)(F)F)C(F)(F)F the outcome was “inactive”.

Each molecule was assayed on Plasminogen activator inhibitor-1 (PAI1), SERPINE1 (gene 5054) (assay: BSK_KF3CT_PAI1: BioMAP Diversity Plus: KF3CT Assay for Plasminogen activator inhibitor-1 (PAI1) Biomarker Activity (AID 2284252)). Details: primary human keratinocytes with fibroblasts.
In short: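 Cells (human keratinocytes co-cultured with foreskin fibroblasts) are exposed to test chemical for 24 h. PAI-1 is then measured by ELISA and analysed for signal gain against DMSO.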
For CC(C)(C)C(=O)CC(=O)C(F)(F)C(F)(F)C(F)(F)F, the outcome was “inactive”. For O=C(O)C(F)(F)C(F)(F)OC(F)(F)F, the outcome was “inactive”. OCC(F)(F)C(F)(F)C(F)(F)C(F)(F)C(F)(F)C(F)(F)F was tested, and the outcome was “inactive”. FC(F)(F)C(F)(F)C(F)(F)C(F)(F)C(F)(F)C(F)(F)C(F)(F)Br was tested, and the outcome was “inactive”. C=C(C)C(=O)OCC(F)(F)C(F)(F)C(F)(F)F was tested, and the outcome was “inactive”. With OCC(F)(F)C(F)(F)C(F)(F)C(F)(F)C(F)(F)C(F)F the outcome was “inactive”. For C=CC(F)(F)C(F)(F)C(F)(F)C(F)(F)C(F)(F)C(F)(F)C(F)(F)C(F)(F)F, the outcome was “inactive”. For Cc1ccc(S(=O)(=O)OCC(F)(F)C(F)(F)C(F)(F)C(F)(F)C(F)(F)C(F)F)cc1, the outcome was “inactive”. For N=C(N)C(F)(F)C(F)(F)C(F)(F)C(F)(F)C(F)(F)C(F)(F)C(F)(F)F, the outcome was “inactive”. CCO[Si](CCC(F)(F)C(F)(F)C(F)(F)C(F)(F)C(F)(F)C(F)(F)F)(OCC)OCC was tested, and the outcome was “inactive”. For FC(F)(F)C(F)(F)CNCC(F)(F)C(F)(F)F, the outcome was “inactive”. In the case of C=CC(=O)OCC(F)(F)C(F)(F)C(F)(F)C(F)(F)COC(=O)C=C, the AC50 is reported as 23.3 µM (active) and 43 µM (active). For FC(F)(F)C(F)(F)C(F)(F)C(F)(F)C(F)(F)C(F)(F)CC1CO1 (stereo unspecified), the outcome was “inactive”. For OCCCC(F)(F)C(F)(F)C(F)(F)F, the outcome was “inactive”. In the case of O=C(Cl)C(F)(F)C(F)(F)C(F)(F)C(F)(F)C(F)(F)C(F)(F)C(F)(F)C(F)(F)F, the AC50 is reported as 41.1 µM (active) and 38.8 µM (active) and 22.7 µM (active). For O=C(O)C(F)(F)C(F)(F)C(F)(F)C(F)(F)C(F)(F)C(F)(F)C(F)(F)C(F)(F)Cl, the AC50 was 32.8 µM (active) and 37.8 µM (active). With FC(F)(F)C(F)(F)C(F)(F)C(F)(F)C(F)(F)CCI the outcome was “inactive”. In the case of O=C(O)C(F)(F)C(F)(F)C(F)(F)C(F)(F)C(F)(F)C(F)(F)C(F)(F)C(F)(F)C(F)(F)C(F)F, the AC50 is reported as 19.3 µM (active) and 13.8 µM (active). With O=P(O)(O)OCCC(F)(F)C(F)(F)C(F)(F)C(F)(F)C(F)(F)C(F)(F)F the outcome was “inactive”. In the case of FC(F)(Br)C(F)(F)C(F)(F)C(F)(F)C(F)(F)C(F)(F)Br, the outcome is reported as “inactive”. In the case of OCC(F)(F)C(F)(F)C(F)(F)F, the outcome is reported as “inactive”. In the case of O=C(O)C(F)(F)C(F)(F)C(F)(F)C(F)(F)C(F)(F)C(F)(F)C(F)(F)C(F)(F)C(F)(F)C(F)(F)C(F)(F)C(F)(F)F, the outcome is reported as “inactive”.
